# What was measured:
# Assay in all cases: PBM binding z-score (relative to random genomic background probes); higher = stronger binding; sequences stand for … in GC…GCGATTGACAGCGTAGAATGAAGG
# [1] = system: FXR:RXRa (NR concentration 270 nM, RXRa partner concentration 90 nM)
# Method in brief: (§1)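 Ligand-free nuclear receptor dimers were bound for 1 h to custom Agilent 4×180K protein-binding microarrays. Detection used antibodies against each partner (one per run). Binding z-scores rest on regression-normalized fluorescence, with random background probes as the reference.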
# [2] = system: LXRa:RXRa (NR concentration 270 nM, RXRa partner concentration 90 nM)
# Method in brief: as §1
# [3] = system: LXRa homodimer (NR concentration 270 nM)
# Method in brief: as §1
# [4] = system: LXRb:RXRa (NR concentration 270 nM, RXRa partner concentration 90 nM)
# Method in brief: as §1
# [5] = system: LXRb homodimer (NR concentration 270 nM)
# Method in brief: as §1
# [6] = system: PPARa:RXRa (NR concentration 270 nM, RXRa partner concentration 90 nM)
# Method in brief: as §1
# [7] = system: PPARg:RXRa (NR concentration 180 nM, RXRa partner concentration 90 nM)
# Method in brief: as §1
# [8] = system: PPARg:RXRa 270nM:90nM, anti-RXR (NR concentration 270 nM, RXRa partner concentration 90 nM)
# Method in brief: as §1
# [9] = system: PPARg:RXRa 30nM:10nM, anti-RXR (NR concentration 30 nM, RXRa partner concentration 10 nM)
# Method in brief: as §1
# [10] = system: PPARg:RXRa 90nM:30nM, anti-RXR (NR concentration 90 nM, RXRa partner concentration 30 nM)
# Method in brief: as §1
# [11] = system: PPARg:RXRa DBDmut IVT, anti-RXR (DBD mutation: RXRa K156A/R161A, NR concentration 270 nM, RXRa partner concentration 90 nM)
# Method in brief: as §1
# [12] = system: PPARg:RXRa IVT, anti-PPARg (NR concentration 270 nM, RXRa partner concentration 90 nM)
# Method in brief: as §1
# [13] = system: PPARg DBDmut:RXRa IVT, anti-PPARg (DBD mutation: PPARg1 K132A/R137A, NR concentration 270 nM, RXRa partner concentration 90 nM)
# Method in brief: as §1
# [14] = system: PPARg DBDmut IVT, anti-PPARg (DBD mutation: PPARg1 K132A/R137A, NR concentration 270 nM)
# Method in brief: as §1
# [15] = system: PPARg homodimer (NR concentration 180 nM)
# Method in brief: as §1
# [16] = system: PXR:RXRa (NR concentration 270 nM, RXRa partner concentration 90 nM)
# Method in brief: as §1
# [17] = system: PXR homodimer (NR concentration 270 nM)
# Method in brief: as §1
# [18] = system: RARa:RXR (NR concentration 270 nM, RXRa partner concentration 90 nM)
# Method in brief: as §1
# [19] = system: RARa homodimer (NR concentration 270 nM)
# Method in brief: as §1
# [20] = system: RARb:RXRa (NR concentration 270 nM, RXRa partner concentration 90 nM)
# Method in brief: as §1
Sequence,PBM binding z-score [1],PBM binding z-score [2],PBM binding z-score [3],PBM binding z-score [4],PBM binding z-score [5],PBM binding z-score [6],PBM binding z-score [7],PBM binding z-score [8],PBM binding z-score [9],PBM binding z-score [10],PBM binding z-score [11],PBM binding z-score [12],PBM binding z-score [13],PBM binding z-score [14],PBM binding z-score [15],PBM binding z-score [16],PBM binding z-score [17],PBM binding z-score [18],PBM binding z-score [19],PBM binding z-score [20]
CCAACTGGGGCAAAGGTTACCATACTCAGTACGA,1.45,1.76,0.221,2.29,-0.694,6.03,11.6,9.99,9.26,10.5,6.6,6.7,0.471,-0.285,1.54,2.39,0.017,4.34,0.873,2.65
TCTAGTTGGTCAAAGGTGACACACTCGAAATGCG,1.46,1.67,0.489,2.08,0.376,4.71,8.48,8.54,8.19,8.69,3.81,4.76,1.03,1.64,2.13,2.14,0.548,2.88,1.33,2.38
ACAGACAGGTGATGAAGGTAACACAGGCTATCAT,0.124,0.0165,-0.085,0.319,-0.129,0.346,1.05,0.295,0.205,0.465,0.127,0.744,0.824,0.414,0.26,-0.00388,0.386,0.0316,0.746,0.493
CCTACTGGGCCCAGGTCATTGATCAGTCAAAGCA,1.37,1.52,0.696,1.88,-0.506,2.17,0.602,1.4,0.0346,0.505,-0.465,1.3,-0.756,-1.2,0.811,1.72,0.241,2.05,0.064,1.95
AATACAGGGTCACTAGGGCAGAGTAGGTACGAAT,6.65,5.17,1.38,4.23,1.51,5.86,8.85,6.78,3.79,6.46,4.88,6.25,2.07,2.29,3.08,3.51,1.1,4.65,1.32,4.27
ATTAGTTGGTCAGCTGAGGTCACACACAATTCGG,3.77,3.68,3.19,3.95,1.13,3.96,2.32,2.81,1.44,2.13,2.22,3.28,0.989,1.49,3.67,5.59,2.59,4.84,2.74,3.72
CGAACTAGGTCAAAACAGGACAGTGAAGGATGAT,3.26,3.07,0.154,1.86,0.313,4.54,6.73,5.86,3.32,5.36,7.83,8.1,3.19,2.56,2.39,2.05,-0.00978,2.02,0.444,3.33
ATATGTAGGTTATCGGGTCATTCAGTTTGCGCAT,2.98,3.41,2.11,3.16,1.34,4.62,6.73,6.32,3.96,5.64,7.56,7.99,3.73,2.54,2.67,3.75,7.33,3.54,1.75,2.56
CGTCCAAGGTCATTGCTAGGTCAGTGAAAGCATT,6.96,5.75,3.09,4.57,1.37,5.32,3.8,5.08,1.55,3.62,3.23,4.03,-0.074,-0.854,4.11,5.16,2.4,5.71,0.612,5.04
ATCTCTAGGTAGCCAAGTTCAGTGAATGCCGAAC,-0.0679,-0.0761,0.135,0.15,0.335,0.168,-0.118,-0.148,-0.248,-0.291,0.328,0.377,-0.173,0.614,0.13,1.2,0.957,0.266,0.228,0.669
AGAATGAGGTTAGTAAGATCAGGGAATTGCGGTC,0.169,0.283,-0.393,0.342,-0.18,1.6,1.07,1.06,0.16,0.634,2.97,2.49,0.854,-0.148,0.454,0.1,0.333,0.331,0.721,1.22
CCTAGTTGGTCAAGGTCACAGACGCTATAGGTAC,4.56,3.92,1.56,3.6,0.603,4.38,3.54,3.88,1.54,2.79,2.26,3.92,0.729,0.0985,3.27,4.21,2.19,4.66,2.61,4.28
ATCGAAAGGTCGATGAGGTGAGTATACACCGTTT,3.46,2.76,-0.117,2.16,0.539,3.5,1.83,2.19,1.1,1.4,0.00502,1.61,1.01,0.136,1.49,2.58,1.07,2.98,0.305,3.37
CCTGATAGGTCAATGGTCAGCTAAAGCAGCTCGC,5.01,3.98,0.776,2.92,0.415,4.48,4.56,4.96,2.53,4.35,3.36,3.31,-0.515,-0.301,2.74,2.07,0.0154,2.95,0.334,4.06
TGAATGAGGTTAAAAGATCAGGGAACGTTGCAAA,2.41,2.05,-0.107,1.55,-0.114,3.8,2.57,3.45,1.49,2.53,1.14,2.17,0.743,0.45,0.137,1.26,0.0168,2.04,0.336,1.72
ACAGACAGGTAATGAAGGTAACTCAGGCTATCAT,0.224,0.251,0.0515,0.0112,0.161,0.173,0.58,-0.0336,-0.0735,-0.327,-0.129,0.574,0.213,0.735,0.348,0.147,0.218,0.263,0.161,0.169
GCGACTCGGGCAAAGCAGGTTACCATAAGGTTGG,-0.00273,-0.166,-0.636,-0.448,-1.41,0.221,0.413,-0.165,-0.926,-0.846,0.437,0.613,-1.22,-1.92,-0.783,-0.339,-0.681,0.418,-0.821,0.403
TCTATTGGTTGATTAGGGCAACCGAAACAGCGGA,0.575,0.37,-0.105,0.525,0.775,0.817,0.0989,1.86,3.2,2.59,1.96,1.31,1.58,0.647,1.38,0.573,0.277,0.835,0.652,1.06
ACTAGCAGGCCAAGTTTGGGTCACTCAAACAAAG,0.133,0.0719,-0.339,0.663,-0.95,1.49,0.094,0.413,-0.485,0.0599,1.09,1.22,-0.627,-1.37,0.284,0.859,-0.237,1.45,-0.797,1.83
TCTAGTTGGTCTCGGAGGTCACACACGACGGGTA,2.68,3,2.28,3.18,0.844,3.52,1.68,3.05,3.33,3.13,1.7,2.32,1.38,1.29,2.19,4.11,0.901,4.22,0.998,3.35
TCATGTAGATCAAGCAGGTTAAGAAAGCCTGAGT,0.865,0.684,-0.0467,0.774,-0.523,0.929,-0.116,1.74,3.28,2.36,2.01,0.466,0.49,0.274,0.552,0.746,0.293,0.72,-0.363,-0.0113
ACTAGTTGGTCAGCTGAGGTCACGCACAATTCGG,3.89,3.8,2.33,3.79,0.387,4.12,2.12,3.28,0.707,2.16,1.52,3.03,0.779,-0.0173,2.43,5.57,1.08,4.84,0.816,4.04
ACAGACAGGTGATTGAAGGTAACTCAGCTGGACG,0.407,0.000463,-0.444,-0.451,-0.457,0.0856,0.626,-0.0372,0.0722,-0.274,0.234,0.403,-0.375,-0.0689,0.449,-0.285,-0.239,0.452,-0.476,0.303
TCTTGTAGATCAATAGAGGTTACGAAAGTGCGCT,1.11,3.47,0.474,2.05,0.24,2.12,0.4,1.79,2.79,2.24,1.83,1.63,0.944,0.638,0.416,3.21,0.389,2.22,0.489,1.24
CGAACTAGGTCATTGACATGACAGTGAATAGTAA,5.2,3.24,0.582,2.31,-0.197,4.88,7.61,6.52,3.97,6.29,8.34,8.44,3.7,2.52,1.93,1.45,-0.208,2.28,0.896,3.62
TCTAGATGGTCAAAGGTCACACACTCGAAATGCG,6.69,5.75,4.06,5.58,1.37,6.38,10.2,8.58,8.53,9.72,3.19,5.41,1.82,1.44,5.45,6.1,1.7,7.48,3.63,4.89
TAGCCTAGCTCATGCGGGCCAGTATAGTGTCGGC,-2.69,-1.21,-0.957,-1.4,-1.43,-1.23,-0.395,-1.21,-0.899,-0.925,-0.92,-0.527,-0.361,-0.899,-1.61,-1.02,-0.998,-1.04,-0.996,-1.16
TCATATAGGTAAAGGGGAAAGTCGAACGATATGA,0.639,0.796,-0.0838,0.901,0.0683,2.18,2.99,4.18,4.55,4.52,4.16,2.85,1.41,1.19,0.621,0.551,0.506,0.562,0.996,0.83
CGTACTAGGTCATCCAGGACAGTGAATACATTGA,4.17,2.58,0.958,2.46,0.292,4.53,6.87,5.33,3.15,5.25,7.23,7.74,1.93,1.33,2.23,1.87,0.94,2.45,0.55,3.8
